Measurements: the supplement of paper PMC10849652
About 7,900 targets were measured; listed, in parts, are those with a hit and a random draw of the rest. About 0.6% of all pairs of compound and target were hits. Values without a mark were called inactive.

Legend:
Test in all cases: log2 fold change, soluble protein after heating vs DMSO (PISA); higher = thermal stabilisation; K562 cells, 10 uM, 30 min; active = over 0.2 and 3.5 SD of the protein, either way, in both replicates (recomputed)
[1] = target: ZC3H8 (UniProt Q8N5P1)
Sequence of ZC3H8 (Q8N5P1 whole entry, looked up): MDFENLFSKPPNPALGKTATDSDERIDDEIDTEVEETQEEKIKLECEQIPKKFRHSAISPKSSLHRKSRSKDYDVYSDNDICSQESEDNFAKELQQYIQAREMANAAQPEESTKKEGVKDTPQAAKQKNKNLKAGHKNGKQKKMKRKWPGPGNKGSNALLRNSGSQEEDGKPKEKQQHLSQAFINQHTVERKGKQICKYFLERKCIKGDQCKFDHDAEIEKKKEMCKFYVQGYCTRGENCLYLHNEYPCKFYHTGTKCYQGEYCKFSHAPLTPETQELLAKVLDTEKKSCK
How it was run: (§1)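 Quantification of soluble protein used TMTpro 16plex LC-MS/MS, with channel sums equalised. Samples were the supernatant after 21,000xg for 90 min of pooled aliquots from K562 cells (2×10^6 cells/mL) treated with 10 μM compound for 30 min, heated for 3 min over 48°C-58°C, and extracted in PBS with 0.5% NP-40 at 4°C. Values, from duplicates, describe thermal stability against control samples on a log2 fold-change scale.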

[2] = target: ZC3HC1 (UniProt Q86WB0)
How it was run: as §1

[3] = target: ZCCHC9 (UniProt Q8N567)
How it was run: as §1

[4] = target: ZDHHC17 (UniProt Q8IUH5)
How it was run: as §1

[5] = target: ZDHHC20 (UniProt Q5W0Z9)
How it was run: as §1

[6] = target: ZDHHC5 (UniProt Q9C0B5)
How it was run: as §1

[7] = target: ZDHHC6 (UniProt Q9H6R6)
How it was run: as §1

[8] = target: ZDHHC7 isoform 2 (UniProt Q9NXF8)
How it was run: as §1

[9] = target: ZDHHC8 isoform 3 (UniProt Q9ULC8)
How it was run: as §1

[10] = target: ZEB2 (UniProt O60315)
Sequence of ZEB2 (O60315 whole entry, looked up): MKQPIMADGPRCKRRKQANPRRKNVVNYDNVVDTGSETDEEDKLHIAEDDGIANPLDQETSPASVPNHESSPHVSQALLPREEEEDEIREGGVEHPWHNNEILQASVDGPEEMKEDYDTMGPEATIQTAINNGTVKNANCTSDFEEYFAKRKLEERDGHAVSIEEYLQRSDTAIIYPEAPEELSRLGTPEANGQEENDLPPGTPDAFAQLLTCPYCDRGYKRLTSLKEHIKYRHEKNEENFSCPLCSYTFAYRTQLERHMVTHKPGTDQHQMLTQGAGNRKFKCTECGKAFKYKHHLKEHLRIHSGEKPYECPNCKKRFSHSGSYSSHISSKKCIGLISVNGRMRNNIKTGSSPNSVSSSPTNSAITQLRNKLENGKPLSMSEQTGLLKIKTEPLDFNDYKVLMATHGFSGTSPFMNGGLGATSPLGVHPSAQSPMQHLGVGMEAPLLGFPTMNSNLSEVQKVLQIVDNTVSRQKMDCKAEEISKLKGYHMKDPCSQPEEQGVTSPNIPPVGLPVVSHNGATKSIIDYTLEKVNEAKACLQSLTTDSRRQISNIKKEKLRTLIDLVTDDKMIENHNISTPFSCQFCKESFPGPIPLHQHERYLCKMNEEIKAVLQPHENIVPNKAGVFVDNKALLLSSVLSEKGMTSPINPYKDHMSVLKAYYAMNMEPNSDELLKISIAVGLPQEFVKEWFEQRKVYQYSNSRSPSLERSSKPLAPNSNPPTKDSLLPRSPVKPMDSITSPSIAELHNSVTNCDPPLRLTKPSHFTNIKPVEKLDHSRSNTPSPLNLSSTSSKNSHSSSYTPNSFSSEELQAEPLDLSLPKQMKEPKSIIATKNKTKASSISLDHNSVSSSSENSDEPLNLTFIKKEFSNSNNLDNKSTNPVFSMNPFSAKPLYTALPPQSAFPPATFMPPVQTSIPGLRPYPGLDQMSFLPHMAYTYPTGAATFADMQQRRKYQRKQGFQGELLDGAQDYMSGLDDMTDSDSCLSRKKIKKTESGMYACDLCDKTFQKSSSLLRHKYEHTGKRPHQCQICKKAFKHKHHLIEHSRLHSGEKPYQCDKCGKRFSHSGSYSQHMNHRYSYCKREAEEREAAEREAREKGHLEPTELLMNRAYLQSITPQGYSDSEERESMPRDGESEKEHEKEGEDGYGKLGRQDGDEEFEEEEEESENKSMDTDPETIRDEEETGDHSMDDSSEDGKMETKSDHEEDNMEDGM
How it was run: as §1

[11] = target: ZER1 (UniProt Q7Z7L7)
Sequence of ZER1 (Q7Z7L7 whole entry, looked up): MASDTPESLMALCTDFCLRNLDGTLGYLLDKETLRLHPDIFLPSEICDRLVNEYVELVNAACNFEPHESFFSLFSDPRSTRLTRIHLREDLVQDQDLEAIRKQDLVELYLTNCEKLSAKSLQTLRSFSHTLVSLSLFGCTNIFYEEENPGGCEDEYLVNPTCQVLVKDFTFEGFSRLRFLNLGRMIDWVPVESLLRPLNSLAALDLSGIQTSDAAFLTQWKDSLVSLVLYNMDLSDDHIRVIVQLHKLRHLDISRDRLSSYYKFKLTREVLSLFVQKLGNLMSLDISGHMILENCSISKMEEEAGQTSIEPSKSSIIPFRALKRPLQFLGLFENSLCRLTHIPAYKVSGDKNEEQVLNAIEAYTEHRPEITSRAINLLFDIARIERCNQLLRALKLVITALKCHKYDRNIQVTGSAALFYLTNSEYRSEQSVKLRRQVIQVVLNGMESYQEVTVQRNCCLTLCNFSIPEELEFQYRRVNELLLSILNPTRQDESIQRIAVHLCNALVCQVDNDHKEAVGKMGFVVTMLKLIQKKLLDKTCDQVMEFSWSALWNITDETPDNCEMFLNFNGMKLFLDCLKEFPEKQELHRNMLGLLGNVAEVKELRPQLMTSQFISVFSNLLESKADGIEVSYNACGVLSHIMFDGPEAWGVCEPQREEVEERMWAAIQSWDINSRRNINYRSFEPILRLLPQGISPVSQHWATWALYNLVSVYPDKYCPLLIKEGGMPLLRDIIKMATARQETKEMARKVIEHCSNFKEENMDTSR
How it was run: as §1

[12] = target: ZFAND5 (UniProt O76080)
Sequence of ZFAND5 (O76080 whole entry, looked up): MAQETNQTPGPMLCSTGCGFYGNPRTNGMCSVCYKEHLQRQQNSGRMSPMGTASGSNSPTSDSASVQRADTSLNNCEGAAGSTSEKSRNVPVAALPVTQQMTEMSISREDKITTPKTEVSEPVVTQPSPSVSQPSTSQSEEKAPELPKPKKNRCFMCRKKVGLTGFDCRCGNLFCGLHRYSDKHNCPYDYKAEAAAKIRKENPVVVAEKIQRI
How it was run: as §1

[13] = target: ZFAND6 (UniProt Q6FIF0)
How it was run: as §1

[14] = target: ZFP91 (UniProt Q96JP5)
How it was run: as §1

[15] = target: ZFPL1 (UniProt O95159)
Sequence of ZFPL1 (O95159 whole entry, looked up): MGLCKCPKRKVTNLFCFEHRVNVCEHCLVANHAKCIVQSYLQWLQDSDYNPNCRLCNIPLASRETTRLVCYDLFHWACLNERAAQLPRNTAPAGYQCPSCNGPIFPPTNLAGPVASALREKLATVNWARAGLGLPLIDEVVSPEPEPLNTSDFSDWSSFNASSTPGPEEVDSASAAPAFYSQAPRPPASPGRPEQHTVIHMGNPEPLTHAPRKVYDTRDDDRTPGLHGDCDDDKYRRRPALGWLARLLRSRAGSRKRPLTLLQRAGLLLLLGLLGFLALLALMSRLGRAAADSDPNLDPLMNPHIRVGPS
How it was run: as §1

[16] = target: ZMAT2 (UniProt Q96NC0)
Sequence of ZMAT2 (Q96NC0 whole entry, looked up): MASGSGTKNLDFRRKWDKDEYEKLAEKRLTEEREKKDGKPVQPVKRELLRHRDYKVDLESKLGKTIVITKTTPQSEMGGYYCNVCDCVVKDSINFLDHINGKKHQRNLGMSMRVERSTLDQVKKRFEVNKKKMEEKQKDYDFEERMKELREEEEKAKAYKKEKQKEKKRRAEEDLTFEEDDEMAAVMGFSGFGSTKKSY
How it was run: as §1

[17] = target: ZMYM1 (UniProt Q5SVZ6)
How it was run: as §1

[18] = target: ZMYM3 (UniProt Q14202)
Sequence of ZMYM3 (Q14202 whole entry, looked up): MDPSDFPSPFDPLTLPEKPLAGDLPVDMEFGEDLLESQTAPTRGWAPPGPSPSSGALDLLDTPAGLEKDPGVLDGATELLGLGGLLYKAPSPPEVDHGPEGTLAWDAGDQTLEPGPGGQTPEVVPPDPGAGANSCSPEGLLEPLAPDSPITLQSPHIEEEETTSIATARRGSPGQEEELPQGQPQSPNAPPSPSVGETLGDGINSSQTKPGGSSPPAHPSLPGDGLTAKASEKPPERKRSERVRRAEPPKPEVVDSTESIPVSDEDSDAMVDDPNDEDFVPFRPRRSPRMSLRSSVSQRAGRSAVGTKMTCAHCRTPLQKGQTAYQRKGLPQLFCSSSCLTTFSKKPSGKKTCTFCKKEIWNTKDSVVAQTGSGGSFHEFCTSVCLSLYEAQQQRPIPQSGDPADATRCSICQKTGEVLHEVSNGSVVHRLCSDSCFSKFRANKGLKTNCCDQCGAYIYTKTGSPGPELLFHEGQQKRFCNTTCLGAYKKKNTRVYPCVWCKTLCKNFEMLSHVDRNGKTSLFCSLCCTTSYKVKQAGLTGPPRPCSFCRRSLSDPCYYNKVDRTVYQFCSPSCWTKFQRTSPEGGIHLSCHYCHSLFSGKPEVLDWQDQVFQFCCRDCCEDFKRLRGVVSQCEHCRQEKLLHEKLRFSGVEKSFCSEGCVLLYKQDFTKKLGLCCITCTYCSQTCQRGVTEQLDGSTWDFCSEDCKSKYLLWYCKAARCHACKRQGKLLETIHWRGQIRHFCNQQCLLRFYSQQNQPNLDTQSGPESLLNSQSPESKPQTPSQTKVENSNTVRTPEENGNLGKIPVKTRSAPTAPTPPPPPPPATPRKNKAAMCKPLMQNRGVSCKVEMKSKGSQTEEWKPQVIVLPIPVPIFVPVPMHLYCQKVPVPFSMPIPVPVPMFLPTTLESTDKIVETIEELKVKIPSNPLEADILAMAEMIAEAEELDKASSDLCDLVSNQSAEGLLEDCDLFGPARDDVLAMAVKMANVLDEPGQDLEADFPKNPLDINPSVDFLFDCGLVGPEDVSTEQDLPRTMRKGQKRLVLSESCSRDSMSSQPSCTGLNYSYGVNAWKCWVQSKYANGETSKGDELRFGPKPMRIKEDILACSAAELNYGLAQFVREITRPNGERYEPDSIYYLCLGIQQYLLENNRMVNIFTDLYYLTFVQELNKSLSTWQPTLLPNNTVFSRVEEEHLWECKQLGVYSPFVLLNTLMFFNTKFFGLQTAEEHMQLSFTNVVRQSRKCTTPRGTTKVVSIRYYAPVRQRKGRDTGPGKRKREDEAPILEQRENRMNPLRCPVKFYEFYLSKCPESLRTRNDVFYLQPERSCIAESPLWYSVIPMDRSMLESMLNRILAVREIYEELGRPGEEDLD
How it was run: as §1

[19] = target: ZNF143 (UniProt P52747)
Sequence of ZNF143 (P52747 whole entry, looked up): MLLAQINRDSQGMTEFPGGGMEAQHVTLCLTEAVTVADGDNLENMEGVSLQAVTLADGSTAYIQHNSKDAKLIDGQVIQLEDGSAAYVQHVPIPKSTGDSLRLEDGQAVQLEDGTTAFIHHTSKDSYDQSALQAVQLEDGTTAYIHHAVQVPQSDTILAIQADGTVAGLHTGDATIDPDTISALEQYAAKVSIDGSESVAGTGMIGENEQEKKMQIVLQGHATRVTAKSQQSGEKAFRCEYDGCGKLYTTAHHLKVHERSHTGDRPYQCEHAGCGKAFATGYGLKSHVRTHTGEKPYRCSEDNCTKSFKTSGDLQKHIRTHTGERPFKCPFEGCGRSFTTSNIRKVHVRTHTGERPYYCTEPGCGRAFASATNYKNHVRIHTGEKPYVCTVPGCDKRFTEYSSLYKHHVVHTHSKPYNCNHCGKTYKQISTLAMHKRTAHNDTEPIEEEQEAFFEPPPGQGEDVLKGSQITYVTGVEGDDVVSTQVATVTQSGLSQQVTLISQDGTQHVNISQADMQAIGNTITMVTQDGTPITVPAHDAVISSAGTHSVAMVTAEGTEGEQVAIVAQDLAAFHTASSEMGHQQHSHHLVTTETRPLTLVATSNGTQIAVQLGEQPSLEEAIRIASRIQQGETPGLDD
How it was run: as §1

[20] = target: ZCCHC17 (UniProt Q9NP64)
How it was run: as §1

Structure (SMILES)	log2 fold change [1]	log2 fold change [2]	log2 fold change [3]	log2 fold change [4]	log2 fold change [5]	log2 fold change [6]	log2 fold change [7]	log2 fold change [8]	log2 fold change [9]	log2 fold change [10]	log2 fold change [11]	log2 fold change [12]	log2 fold change [13]	log2 fold change [14]	log2 fold change [15]	log2 fold change [16]	log2 fold change [17]	log2 fold change [18]	log2 fold change [19]	log2 fold change [20]
CC[C@H](C)[C@H](NC(=O)[C@H]([C@@H](C)CC)N(C)C(C)=O)C(=O)N[C@H](C(=O)N[C@@H](CC(C)C)C(=O)[C@@]1(C)CO1)[C@@H](C)O [epoxomicin]	-0.107	0.1	-0.303	-0.044	-0.102	-0.083	-0.052	0.124	-0.037	-0.026	0.048	0.345 (active)	0.051	-0.045	0.134	0.103	-0.05	-0.033	0.026	
CCCCN(Cc1ccc(C(=O)NO)cc1)C(=O)Nc1ccccc1 [Nexturastat A]	0.106	-0.106	0.311	-0.086	-0.149	-0.001	-0.06	0.052	-0.151	0.047	0.012	0.371 (active)	0.027	0.079	-0.064	-0.011	0.059	0.07	0.19	
Cn1cncc1[C@@](N)(c1ccc(Cl)cc1)c1ccc2c(c1)c(-c1cccc(Cl)c1)cc(=O)n2C [tipifarnib]	0.043	-0.183	0.113	0.032	-0.014	0.013	0.086	-0.047		0.045	0.111	0.031	-0.09	0.149	0.008	-0.058	0.01	0.027	0.037	
COC(=O)N[C@@H](C)CNc1nccc(-c2cn(C(C)C)nc2-c2cc(Cl)cc(NS(C)(=O)=O)c2F)n1 [encorafenib]	-0.01	0.05	0.002	-0.015	-0.058	-0.028	0.006	-0.043			0.01	-0.047	-0.019	0.038	-0.026	0.106	0.082	-0.032	0.014	
Cc1cc(Nc2cc(CN3CCOCC3)c3nc(C)c(Cc4ccc(Cl)cc4F)n3n2)n[nH]1 [gandotinib]	0.15	-0.157	0.265	0.052	0.018	-0.041	-0.018	0.034			-0.269	0.066	-0.004	0.214	0.011	-0.014	0.305	0.051	0.025	
CON(C)C(=O)N1N=C(c2cc(F)ccc2F)S[C@@]1(CCCN)c1ccccc1 [filanesib]	0.191	-0.042	0.527 (active)	-0.219	0.008	0.048				0.025	-0.006	0.073	-0.111	0.183	-0.001	-0.084	0.067	0.012	0.024	0.565 (active)
CCCS(=O)(=O)Nc1ccc(F)c(C(=O)c2c[nH]c3ncc(Cl)cc23)c1F	-0.138	0.189	-0.177	-0.016	0.138	-0.009	-0.048	0.014		0.123	-0.001	-0.058	0.002	-0.041	0.006	-0.008	-0.006	0.016	0.063	
CS(=O)(=O)CCNCc1ccc(-c2ccc3ncnc(Nc4ccc(OCc5cccc(F)c5)c(Cl)c4)c3c2)o1 [lapatinib]	0	0	0.028	-0.022	0.063	-0.072	-0.031	0.034		0.019	-0.057	0.038	-0.106	0.173	-0.035	0.016	0.082	0.007	-0.011	
CNC(=O)c1ccc(Nc2ncc(C(F)(F)F)c(NCc3nccnc3N(C)S(C)(=O)=O)n2)cc1 [defactinib]	0.228	-0.227	0.216	-0.007	-0.231	-0.097		0.001		0.019	0.027	0.085	-0.045	0.054	-0.083	-0.014	0.558 (active)	-0.013	-0.171	0.149
Cc1ccc(Sc2cncc3sc(C(N)=O)cc23)cc1	-0.115	0.053	-0.109	0.038	0.014	-0.011	0.034	-0.138		-0.012	-0.085	-0.047	-0.01	-0.025	0.008	0.113	0.061	-0.07	-0.042	
O=C1NC(=O)C(c2cnc3ccccn23)=C1c1cn2c3c(cc(F)cc13)CN(C(=O)N1CCCCC1)CC2	0	-0.132	0.229	0.043	0.079	-0.014	0.089	-0.021	0.029	0.116	-0.198	-0.157	-0.013	0.073	-0.003	0.012	0.045	0.003	-0.042	
CN1CCC(CNc2ccc3ncc(-c4cccc(OC(F)(F)F)c4)n3n2)CC1	0.397 (active)	-0.402 (active)	0.181	0.065	0.035	0.31 (active)	0.011	-0.415 (active)			-0.172	-0.068	-0.037	0.171	-0.085	0.008	0.086	0.035	-0.109	
NC(=O)Nc1cc(-c2cccc(F)c2)sc1C(=O)N[C@H]1CCCNC1	0.025	-0.016	-0.11	0.084	-0.219	-0.081				0.003	-0.046	-0.041	0.12	-0.044	-0.04	0.282 (active)	-0.108	-0.042	0.07	-0.064
Fc1ccc(Cl)cc1-c1nc(Nc2ccncc2)c2nccnc2n1	-0.275	0.128	-0.378	-0.006	0.152	-0.002	-0.083	0.093	0.028	-0.099	-0.022	0.003	-0.05	0.007	0.101	0.018	-0.057	-0.012	-0.058	
